Inconclusive results are not listed. Active and inactive are the calls of the source. Rule for the calls: active = hit-call score of the fitted dose curve at least 0.9, where 1 is the maximum; inconclusive = response in the unintended direction; inactive = score below 0.9.
Assays:
[1] = TOX21_p53_BLA_p2_viability: Viability Assessment in the Tox21 HCT-116 p53 Agonism Beta-lactamase Assay, Phase 2 (AID 2283591);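 note: compound exposure lasted 16 h at 37 °C; actives lower the ATP signal meaning cytotoxicity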
Summary of the method: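 HCT116 p53-bla cells, 4000/well, dosed after 5 h plating (217-fold dilution of DMSO stocks) and incubated 16 h at 37C. Viability taken as cellular ATP by CellTiter-Glo luminescence after 30 min RT; signal loss marks cytotoxicity.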

[2] = target: Cellular tumor antigen p53 (Homo sapiens) (UniProt P04637); assay: TOX21_p53_BLA_p2_ratio: Tox21 HCT-116 p53 Agonism Beta-lactamase Assay, Ratio, Phase 2 (AID 2283592)
Chain of Cellular tumor antigen p53 (Homo sapiens) (P04637 whole entry, looked up): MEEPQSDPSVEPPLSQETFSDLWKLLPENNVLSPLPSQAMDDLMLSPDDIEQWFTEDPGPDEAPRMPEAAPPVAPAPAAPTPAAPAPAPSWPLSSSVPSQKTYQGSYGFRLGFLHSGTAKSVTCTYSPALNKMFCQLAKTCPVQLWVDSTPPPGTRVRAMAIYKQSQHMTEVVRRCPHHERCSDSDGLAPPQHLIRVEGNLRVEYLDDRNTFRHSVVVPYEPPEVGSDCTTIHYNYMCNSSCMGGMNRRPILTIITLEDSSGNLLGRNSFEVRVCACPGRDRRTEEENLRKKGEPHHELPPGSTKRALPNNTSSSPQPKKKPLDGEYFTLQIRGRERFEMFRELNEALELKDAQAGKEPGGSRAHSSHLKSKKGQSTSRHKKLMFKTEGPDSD
Summary of the method: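 Read-out is the blue/green (460/530 nm, 405 nm excitation) ratio after 2 h CCF4-AM loading, fitted as gain versus DMSO. Compounds, pinned at 217-fold dilution from DMSO stocks, stayed 16 h on HCT-116 beta-lactamase reporter cells seeded 5 h earlier.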

[3] = TOX21_p53_BLA_p4_viability: Viability Assessment in the Tox21 HCT-116 p53 Agonism Beta-lactamase Assay, Phase 4 (AID 2283597);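 note: hits lower the luminescence signal meaning cytotoxicity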
Summary of the method: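 Cytotoxicity as reduced cellular ATP (CellTiter-Glo luminescence, 30 min room temperature), measured in the same wells following the CCF4 FRET p53 reading. Human HCT-116 cells received compounds in DMSO (217-fold dilution) for 16 h.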

[4] = target: Cellular tumor antigen p53 (Homo sapiens) (UniProt P04637); assay: TOX21_p53_BLA_p4_ratio: Tox21 HCT-116 p53 Agonism Beta-lactamase Assay, Ratio, Phase 4 (AID 2283601)
Summary of the method: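 HCT-116 p53 beta-lactamase reporter cells (4000/well) preincubated 5 h, then compound (217-fold dilution of DMSO stock) for 16 h at 37C. CCF4-AM substrate added 2 h at room temperature; 460/530 nm emission ratio fitted upward versus DMSO.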

[5] = TOX21_p53_BLA_p3_viability: Viability Assessment in the Tox21 HCT-116 p53 Agonism Beta-lactamase Assay, Phase 3 (AID 2283593);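 note: cells exposed to compound for 16 h before reading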
Summary of the method: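 HCT116 cells, 4000/well, dosed 5 h after plating by pin transfer (217-fold dilution from DMSO stock) and incubated 16 h at 37C, 5% CO2. Viability read as ATP luminescence with CellTiter-Glo after 30 min at room temperature.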

[6] = target: Cellular tumor antigen p53 (Homo sapiens) (UniProt P04637); assay: TOX21_p53_BLA_p3_ratio: Tox21 HCT-116 p53 Agonism Beta-lactamase Assay, Ratio, Phase 3 (AID 2283596)
Summary of the method: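 Cells were seeded at 4000/well, rested 5 h at 37C, then dosed with DMSO compound solutions (217-fold dilution) for 16 h. CCF4-AM substrate was loaded for 2 h at room temperature, and the 460/530 nm emission ratio was fitted for gain of signal versus DMSO.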

[7] = target: Cellular tumor antigen p53 (Homo sapiens) (UniProt P04637); assay: TOX21_p53_BLA_p5_ratio: Tox21 HCT-116 p53 Agonism Beta-lactamase Assay, Ratio, Phase 5 (AID 2283599)
Summary of the method: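 HCT-116 p53-bla cells (4000/well) plated 5 h, dosed with compound (217-fold DMSO dilution) for 16 h at 37 C; CCF4-AM substrate 2 h at room temperature. Activity is the 460/530 nm emission ratio (405 nm excitation), fitted in gain-of-signal direction versus DMSO.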

[8] = TOX21_p53_BLA_p5_viability: Viability Assessment in the Tox21 HCT-116 p53 Agonism Beta-lactamase Assay, Phase 5 (AID 2283600)
Summary of the method: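 Viability came from CellTiter-Glo ATP luminescence, read after 30 min at room temperature. Before this, HCT-116 p53-bla cells (4000/well) had 16 hours of compound exposure at 37C, with DMSO stocks diluted 217-fold on transfer.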

Measured: outcome

CON(C)C(=O)Nc1ccc(Br)cc1
inactive: [1] | [2] | [3] | [4]

CC(C)c1ccc(NC(=O)N(C)C)cc1
inactive: [1] | [5] | [6] | [3] | [7] | [8] | [4]

CC(Cl)C(=O)O (stereo not given)
inactive: [1] | [5] | [6] | [3] | [7]

COC1CC(=C(c2cccs2)c2cccs2)C[N+](C)(C)C1 (stereo not given)
inactive: [1] | [2] | [7] | [8]

From PubChem BioAssay (EPA / NIEHS)
